From PubChem
Hits are enriched below; roughly 21% of the tested compounds scored in any of these assays.
Pf growth 96h – Primary qHTS for delayed death inhibitors of the malarial parasite plastid, 96 hour incubation; Potency, µM (series often up to 28.7 µM), without a hit: at the highest dose activity change, negative = inhibition, hits mostly inhibitors; hit rate 6.9% among 320,000; P. falciparum luciferase reporter growth, 96 h; note: potency is the fitted concentration of half-maximal effect; % is set by controls: 0 for no effect and ±100 for the full control effect
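P. falciparum expressing integrated firefly luciferase grown in erythrocytes (2% hematocrit, 0.05% parasitemia final) with compounds for 96 hours at 37 C, 5% CO2. Growth inhibition read as loss of luminescence after adding luciferase detection reagent.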
CHX counter – Cycloheximide Counterscreen for Small Molecule Inhibitors of Shiga Toxin. cell reporter, cycloheximide protein synthesis inhibition counterscreen. max response, %. hit rate 12% among 300,000; in the data active = max response mostly above about 13%, no sharp cut-off; inactive = mostly below about 14%; note: read at 38.3 µM for the half of the compounds with a filed dose; 0% is about no effect
Shiga inhibitor – A qHTS for Small Molecule Inhibitors of Shiga Toxin | Vero cells, Shiga toxin protein synthesis inhibition reporter | inhibition, % at 38.7 µM | hit rate 9.2% among 290,000; in the data active = inhibition mostly above about 28%, no sharp cut-off; inactive = mostly below about 43%; note: 0% is about no effect
Pf growth 48h – Primary qHTS for delayed death inhibitors of the malarial parasite plastid, 48 hour incubation. Potency, µM (top dose mostly 28.7 µM), without a hit: at the highest dose activity change, negative = inhibition, usual class: inhibitors. P. falciparum luciferase growth in erythrocytes, 48 h. hit rate 5.9% among 310,000. AID 504832, 2011; note: potency is the fitted concentration of half-maximal effect; % is set by controls: 0 for no effect and ±100 for the full control effect
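In quantitative HTS format, infected erythrocytes bearing luciferase-reporter parasites were treated for a single generation at 37 C. Luminescence after adding detection reagent served as the growth measure.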
Numbers without * were called inactive; u = inconclusive; x = not tested or not shown; [ ] = dose if it differs, or a comment. Unless noted, calls come from the whole dose curve; as a rule, active = well fitted inhibition curve with a large enough effect; inconclusive = small, poorly fitted or top-dose-only effect, or another doubt; inactive = no such curve, though single readings can be large or run the other way.

SMILES	Pf growth 96h	CHX counter	Shiga inhibitor	Pf growth 48h
CCOC(=O)c1ccc(NC(=O)CN(c2ccc(C)cc2)S(=O)(=O)c2c(C)n[nH]c2C)cc1	8.2%	-2.6	8.6	13.1µM*
Cc1c(C(=O)NC(=S)NCC(C)C)oc2ccccc12	39.9%	17.4*	34.7	25.7%
O=C(CSc1nc2ccccc2c(=O)[nH]1)Nc1ccc(S(=O)(=O)N2CCCC2)cc1	2.33µM*	-5.0	7.7	-16.3%
Cc1n[nH]c(=S)n1/N=C/c1ccc(-c2ccccc2[N+](=O)[O-])o1	x	12.8*	32.5	16.8%
N=C1C(c2ccccc2)=C(O)CN1c1cccc(O)c1	9.6%	2.8	13.3	34.2%
O=C(CCc1nc2ccccc2s1)N1CCN(S(=O)(=O)c2cccs2)CC1	13.1µM*	12.2	39.0	u
Cc1ccc(Nc2nc(N)nc(CCl)n2)cc1	u	75.3*	96.0*	u
CCCCCCSc1cc(-c2nc3cc(C)ccn3c2NC2CCCCC2)ccc1OC	8.28µM*	x	x	7.38µM*
CCOC(=O)c1ccccc1NC(=O)CSc1ncc(C(=O)OCC)c(N)n1	1.0%	6.9	25.8	-10.7%
CCC(=O)N1CCc2cc(S(=O)(=O)N3CCN(c4cc(C)ccc4C)CC3)ccc21	10.4µM*	14.9	-4.7	-11.5%
CSc1ccccc1OCc1cc(C(=O)N2CCC(Oc3cccnc3)CC2)no1	u	41.9*	95.4*	13.1µM*
CC(Sc1nnnn1C)C(=O)Nc1ccc(Oc2ccccc2)cc1 (configuration not stated)	20.4%	6.3	20.1	12.0%
CCNCCC(CCC(C)C)c1ccc2c(c1)OCO2 (configuration not stated)	2.94µM*	-6.1	-10.9	u
Cn1c(=O)c2c(nc(Cl)n2CC(=O)NC2(C#N)CCCCC2)n(C)c1=O	2.4%	x	x	0.0%
O=C(COc1cccc2c1CCN(Cc1ccccc1)C2=O)NCc1ccco1	-25.1%	10.0	3.5	u
O=C(CSc1ccccn1)N1CCc2ccccc21	-0.3%	40.2*	115.9*	388.9%
COc1ccc(NC(=O)Nc2cnccn2)cc1	68.0%	35.7*	48.0*	61.2%
COC(=O)c1ccc(N=NNc2ccc(C(=O)OC)cc2)cc1	3.5%	122.1*	126.6*	271.9%
Cc1nc2ccc(NC(=S)N3CCOCC3)cc2nc1C	31.8%	2.3	-2.8	24.1%
O=C(COC(=O)CNC(=O)c1ccccc1)NCCNC(=O)COC(=O)CNC(=O)c1ccccc1	37.0%	x	x	u
CCOc1ccc(-c2n[nH]c(=S)c3ccccc23)cc1	1.65µM*	-3.8	-4.9	u
COc1ccc(C(=O)OCC(=O)c2c[nH]c3ccccc23)cc1OC	4.65µM*	x	x	14.7µM*
CCC(C)Sc1nnc(CSc2nc3nc(C)cc(C)n3n2)o1 (configuration not stated)	u	-3.1	-11.5	15.9%
COC(=O)/C=C1\S/C(=N/N=C/c2ccc(Cl)cc2)NC1=O	7.8%	-0.7	-4.1	14.7µM*
COc1cc2c(cc1OC)CN(C(=S)Nc1ccc(C)cc1C)CC2	65.1%	-0.4	-8.2	15.9%
SMILES	Pf growth 96h	CHX counter	Shiga inhibitor	Pf growth 48h
COC(=O)c1ccccc1NC(=O)COC(=O)/C=C/c1ccco1	27.0%	-2.1	-7.6	18.4%
COC(=O)CCCC1=CC2=CC(=O)C(C)(OC(=O)c3cccs3)C(=O)C2=CN1C1CC1 (configuration not stated)	u	-6.7	3.7	u
CCCCC(=O)NC(Nc1nc(C2CC2)cs1)(C(=O)OCC)C(F)(F)F (configuration not stated)	5.8%	5.6	14.3	u
CCOc1ccc(N2CC(C(=O)NCC(=O)Nc3ccc(F)c(F)c3F)CC2=O)cc1 (configuration not stated)	-27.3%	x	x	-20.3%
C=C(C)C(=O)OCCOCC	x	-4.2	-2.4	x
CCOC(=O)c1ccc(N2C(=O)C3CC=CCC3C2=O)cc1 (configuration not stated)	24.9%	18.7*	20.8	18.4%
COc1ccccc1NS(=O)(=O)c1cc(NC(=O)c2sccc2C)ccc1N1CCOCC1	11.7µM*	-5.0	-1.3	u
S=C(Nc1ccccc1)Nc1ccc(Br)cc1	-4.4%	14.9*	30.8	u
Cc1ccc(NC(=O)CN(C)C(=O)Cc2c(Cl)cccc2Cl)cc1	u	-3.4	-2.5	u
C=CCn1c(SCc2nc3ccccc3[nH]2)nnc1-c1ccccn1	10.4µM*	27.2*	7.6	-8.0%
Cc1ccc2nc(C)c3c(c2c1)N(c1ccc(F)cc1)CC3	13.1µM*	-1.7	-20.4	u
COCC(=O)Nc1nc(-c2ccc([N+](=O)[O-])cc2)cs1	2.5%	1.1	36.8	52.3%
Cc1[nH]c2ccc(-c3n[nH]c(=S)n3C)cc2c1C	x	-6.4	2.2	-0.8%
CC(=O)OCC1(C)CN(c2ccccc2)NC1=O (configuration not stated)	108.6%	10.4	4.7	30.1%
N#C/C(=C\c1ccccc1[N+](=O)[O-])c1nc(C2CC2)cs1	33.5%	56.8*	58.3*	88.1%
CCCCn1c(O)c(C(CC)=NCc2ccc(F)cc2)c(=O)[nH]c1=O	u	-4.1	-5.8	u
CC(C)(O)C#Cc1ccc(C(=O)N2CCC(C(N)=O)(N3CCCCC3)CC2)o1	u	-3.0	-4.6	0.7%
COc1ccc(N2CCN(C(=O)Cc3ccc(Br)cc3)CC2)cc1	3.0%	-0.9	-2.8	u
CC(C)(C)NC(=O)C(c1ccccc1)N(C(=O)CNC(=O)c1cccs1)c1cccnc1 (configuration not stated)	37.8%	-3.8	14.5	-3.7%
O=c1[nH]c(=O)c2[nH]c(=O)[nH]c2[nH]1	-8.8%	x	x	-9.9%
O=C(Nc1ccccc1N1CCOCC1)c1cccc(S(=O)(=O)N2CCOCC2)c1	4.65µM*	x	x	u
COc1ccccc1N1CCN(C(=O)c2cccs2)CC1	u	-2.6	-8.6	4.7%
O=C(COc1ccc(/C=N/NC(=O)C(=O)N2CCCCC2)cc1)Nc1ccccc1Cl	22.4%	19.8	20.2	-2.6%
